Results reported in PubChem BioAssay.
Activity calls are given as the source filed them.

Columns and labels:
[1] = biological target: Albumin (Bos taurus) (UniProt P02769); test: bovine serum albumin binders on microarray, profiling panel, artefact control for SMM control protein annotation, biochemical, small-molecule microarray, Alexa647 label, 635/667 nm fluorescence (AID 1118); details: BSA-A647 binding, fluorescence 635 nm, higher = more signal;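 note: score merges 667 nm emission intensity and signal-to-noise per printed compound spot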
Chain of Albumin (Bos taurus) (P02769 whole entry, looked up): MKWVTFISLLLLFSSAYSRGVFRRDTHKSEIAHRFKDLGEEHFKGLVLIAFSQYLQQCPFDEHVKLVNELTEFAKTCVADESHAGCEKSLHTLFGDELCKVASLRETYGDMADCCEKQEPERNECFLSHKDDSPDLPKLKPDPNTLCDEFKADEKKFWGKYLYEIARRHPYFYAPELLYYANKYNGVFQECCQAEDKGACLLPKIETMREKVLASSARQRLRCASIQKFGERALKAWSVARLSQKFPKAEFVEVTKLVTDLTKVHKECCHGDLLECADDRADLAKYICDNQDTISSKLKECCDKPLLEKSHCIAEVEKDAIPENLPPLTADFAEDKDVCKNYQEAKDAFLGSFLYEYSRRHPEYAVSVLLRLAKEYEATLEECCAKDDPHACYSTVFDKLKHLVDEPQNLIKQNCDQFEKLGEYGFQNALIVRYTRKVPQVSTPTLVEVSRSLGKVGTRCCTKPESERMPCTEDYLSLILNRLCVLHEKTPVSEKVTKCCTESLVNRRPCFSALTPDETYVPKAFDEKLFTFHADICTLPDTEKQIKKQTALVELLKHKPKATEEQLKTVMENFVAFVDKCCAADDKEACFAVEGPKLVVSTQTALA

[2] = small-molecule microarray binders of probe aXIP, primary screen, biochemical, NeuroSMM set, 635/667 nm fluorescence (AID 1119); details: higher = more signal, called active from +8 up or from −8 down;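 note: probe is the protein aXip251-270 applied at 1 µg/mL to compound-printed slides; binding of probe to printed compounds measured as 667 nm fluorescence plus signal to noise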
[3] = small-molecule binders of probe aNOTCH3, primary screen, biochemical, small-molecule microarray, 635/667 nm fluorescence (AID 1120); details: higher = more signal;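 note: probe is a biotin-tagged antibody raised against NOTCH3 rather than NOTCH3 protein; score merges spot fluorescence near 667 nm with spot signal to noise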
[4] = small-molecule binders of probe aNOTCH2, primary screen, biochemical, small-molecule microarray, 635/667 nm fluorescence (AID 1121); details: higher = more signal;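 note: score merges feature fluorescence read at 667 nm with its signal to noise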
[5] = biological target: Carbonic anhydrase 2 (Homo sapiens) (UniProt P00918); test: CAII small-molecule binders, profiling panel, biochemical, small-molecule microarray, Alexa647-labelled CAII (AID 1122); details: CAII-A647 binding fluorescence, higher = more signal
[6] = COS7 lysate on small-molecule microarray, probe aHis, 635 nm (AID 1123); details: COS7 cell lysate, fluorescence, higher = more signal;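 note: z-score combines 667nm fluorescence intensity with signal-to-noise per printed compound spot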
[7] = compound binding in COS7 lysate, probe aLAP1, primary screen, cell lysate, small-molecule microarray (AID 1124); details: probe aLAP1, fluorescence, higher = more signal;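 note: lysate comes from COS7 cells expressing LAP1 and is applied at 0.3 µg/mL; score merges spot fluorescence near 667 nm with signal-to-noise over triplicate slides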
[8] = test system: Sam68 (KHDRBS1); test: Sam68 small-molecule binders, primary screen, biochemical, small-molecule microarray, 635 nm fluorescence (AID 1125); details: small-molecule microarray binding, higher = more signal;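 note: score merges 667 nm channel intensity with signal to noise over triplicate slides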
[9] = test system: Chordin-like protein 2 (CHRDL2); test: CHRDL2 small-molecule binders, primary screen, biochemical, small-molecule microarray, 635 nm fluorescence (AID 1126); details: small-molecule microarray binding, fluorescence 635 nm; higher = more signal;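 note: printed compound slides probed with Chrdl2 protein at 4 µg/mL for 1 h at 4 C; score merges 667 nm emission intensity with signal to noise over three replicate slides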
[10] = biological target: Concanavalin-A (Canavalia ensiformis) (UniProt P02866); test: ConA small-molecule binders, primary screen, artefact control for SMM control protein annotation, biochemical, small-molecule microarray, Alexa647 label, 635 nm (AID 1127); details: ConA-A647 binding fluorescence, higher = more signal;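 note: z combines 667 nm emission intensity with signal-to-noise across three replicate slides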
Chain of Concanavalin-A (Canavalia ensiformis) (P02866 whole entry, looked up): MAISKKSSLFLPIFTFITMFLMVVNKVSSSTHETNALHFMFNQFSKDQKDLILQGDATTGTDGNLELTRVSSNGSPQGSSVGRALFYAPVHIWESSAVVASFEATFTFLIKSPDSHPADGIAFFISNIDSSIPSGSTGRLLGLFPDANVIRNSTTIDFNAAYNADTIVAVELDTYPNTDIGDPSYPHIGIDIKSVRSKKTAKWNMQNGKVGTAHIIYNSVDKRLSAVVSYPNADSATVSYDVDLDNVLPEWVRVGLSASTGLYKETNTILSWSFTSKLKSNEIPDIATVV

SMILES	composite z-score [1]	composite Z-score [2]	composite z-score [3]	composite z-score [4]	composite z-score [5]	composite z-score [6]	composite z-score [7]	composite z-score [8]	composite z-score [9]	composite z-score [10]
COCCOC(=O)N1C(=O)[C@@]2(c3cc(C#CCCO)ccc31)[C@H](C(=O)Nc1nc3ccccc3s1)[C@H]1C(=O)O[C@H](c3ccccc3)[C@H](c3ccccc3)N1[C@@H]2c1ccc(O)cc1	-0.767	0.326 (inactive)	0.177	0.0687	0.473	2.08	0.799	1.31	0.791	1.17
O=C(C1N=C(c2ccc(OCCCO)cc2)N(c2ccccc2)O1)N1CCCCC1 (stereo not given)	0.909	1.91 (inactive)	0.304	0.116	0.718	2.31	0.936	1.29	0.165	1.2
CC(C)=C1C(=O)C(c2ccccc2)=C2CN3C(=O)N(CCc4ccccc4)C(=O)[C@]3(Cc3ccc(C(F)(F)F)cc3)[C@H]21	0.682	-0.355 (inactive)	0.34	0.134	0.368	1.95	0.224	-0.439	-2.09	-0.47
CCCCN1CC=CC23O[C@@H]4/C=C\CCCOC(=O)C4[C@H]2C(=O)N(CCO)[C@@H]3C1=O (stereo not given in full)	0.634	0.257 (inactive)	-0.426	-0.161	0.321	1.1	-0.0065	0.109	-1.08	-0.557
C#CCN(Cc1ccccc1Br)[C@H](/C=C/c1ccccc1)[C@@H](O)Cc1ccccc1	-0.33	0.258 (inactive)	-0.226	-0.167	-0.128	0.222	0.163	0.446	0.129	-1.01
O=C1O[C@@H](c2ccccc2)[C@@H](c2ccccc2)N2[C@@H](c3ccc(O)cc3)[C@]3(C(=O)Nc4ccc(C#CCCO)cc43)[C@@H](C(=O)N3CCN(c4ncccn4)CC3)[C@H]12	-0.777	0.698 (inactive)	0.148	-0.457	0.523	0.457	-0.143	1.11	1.14	1.12
CCCCC[C@H]1OC[C@@]23C=C(Br)[C@@H](CC12)[C@@]1(CO1)C3=O (stereo not given in full)	-0.677	0.39 (inactive)	-0.126	-0.0907	-0.174	-0.0346	-0.144	0.491	-0.194	-0.308
NC(=O)[C@H]1[C@@H]2C(=O)O[C@@H](c3ccccc3)[C@@H](c3ccccc3)N2[C@@H](c2ccc(OCCO)cc2)[C@]12C(=O)Nc1ccc(C#CCCO)cc12	0.586	0.988 (inactive)	0.0203	0.0252	0.537	1.26	0.204	1.16	0.0273	1.07
O=C1CS(=O)(=O)C(c2cccc([N+](=O)[O-])c2)N1c1ccccc1 (stereo not given)	0.501	1.11 (inactive)	0.482	0.48	0.787	0.904	0.85	0.329	0.527	0.353
COc1cc2c(cc1O)C(c1cccs1)N(Cc1cc3c(cc1Br)OCO3)CC2 (stereo not given)	0.794	0.715 (inactive)	0.0438	-0.0397	0.723	2.92	1.03	1.04	0.417	1.12
COc1ccc(C#Cc2ccc3c(c2)[C@]2(C(=O)N3)[C@H](C(=O)O)[C@H]3C(=O)O[C@H](c4ccccc4)[C@H](c4ccccc4)N3[C@@H]2c2ccc(O)cc2)cc1	0.314	-0.118 (inactive)	-0.243	-0.0664	0.659	1.15	0.577	0.285	-0.844	-0.425
C[N+](C)(C)CCCC[C@@H]1NC(=O)[C@@H]2C[C@H](C(=O)NCCCCCCN)[C@H](c3cccc(OCCO)c3)N2C1=O	0.919	1.24 (inactive)	0.39	0.409	0.608	1.54	0.731	1.31	0.518	1.12
CO[C@H]1O[C@H](CO)[C@@H](OC(=O)Nc2ccc(Br)cc2)[C@@H]2OC(=O)[C@@H](Cc3ccccc3)C/C=C/C[C@H](Cc3ccccc3)C(=O)O[C@@H]12	0.771	-1.09 (inactive)	0.11	-0.0601	0.635	1.65	0.0964	0.968	-0.173	0.516
CC(C)C[C@@H]1NC(=O)[C@@H]2C[C@H](C(=O)NCCCCCCN)[C@H](c3cccc(OCCO)c3)N2C1=O	0.586	0.799 (inactive)	0.16	-0.0859	0.659	2.22	0.636	1.31	0.668	1.03
